Screening data from PubChem BioAssay.
A selection: hits, their analogues and other compounds. The true share with any hit is near 4.5%.
Gli-Sufu antag: Gli-Sufu pathway antagonism; Sufu-KO-LIGHT fibroblasts, Gli luciferase reporter luminescence; inhibition, % at 5 µM; actives 0.74% (n = 340,000); AID 588413;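 active means inhibition above about 55%, limit read from the data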
Mdm2 MdmX PPI: human Mdm2/MdmX binding inhibition; O15151+Q00987; SaOS-2 split-luciferase Mdm2/MdmX complementation, luminescence; inhibition, % at 8 µM; actives 3% (n = 330,000);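 active means inhibition of at least 50% at 8 µM in the primary screen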
Target sequence (O15151 whole entry, looked up): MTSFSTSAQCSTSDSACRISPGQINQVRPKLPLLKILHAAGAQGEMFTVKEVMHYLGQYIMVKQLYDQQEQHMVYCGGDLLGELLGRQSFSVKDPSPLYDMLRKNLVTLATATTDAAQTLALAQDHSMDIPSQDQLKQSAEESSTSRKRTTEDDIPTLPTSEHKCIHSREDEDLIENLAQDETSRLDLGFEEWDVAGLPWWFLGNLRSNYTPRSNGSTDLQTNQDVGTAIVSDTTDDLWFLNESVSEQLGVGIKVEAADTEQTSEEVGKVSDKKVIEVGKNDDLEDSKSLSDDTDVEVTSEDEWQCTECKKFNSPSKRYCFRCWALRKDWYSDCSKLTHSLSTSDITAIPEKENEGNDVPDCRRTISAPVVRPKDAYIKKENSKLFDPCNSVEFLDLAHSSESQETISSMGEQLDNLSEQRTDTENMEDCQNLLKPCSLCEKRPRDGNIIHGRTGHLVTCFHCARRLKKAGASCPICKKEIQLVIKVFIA
Target sequence (Q00987 whole entry, looked up): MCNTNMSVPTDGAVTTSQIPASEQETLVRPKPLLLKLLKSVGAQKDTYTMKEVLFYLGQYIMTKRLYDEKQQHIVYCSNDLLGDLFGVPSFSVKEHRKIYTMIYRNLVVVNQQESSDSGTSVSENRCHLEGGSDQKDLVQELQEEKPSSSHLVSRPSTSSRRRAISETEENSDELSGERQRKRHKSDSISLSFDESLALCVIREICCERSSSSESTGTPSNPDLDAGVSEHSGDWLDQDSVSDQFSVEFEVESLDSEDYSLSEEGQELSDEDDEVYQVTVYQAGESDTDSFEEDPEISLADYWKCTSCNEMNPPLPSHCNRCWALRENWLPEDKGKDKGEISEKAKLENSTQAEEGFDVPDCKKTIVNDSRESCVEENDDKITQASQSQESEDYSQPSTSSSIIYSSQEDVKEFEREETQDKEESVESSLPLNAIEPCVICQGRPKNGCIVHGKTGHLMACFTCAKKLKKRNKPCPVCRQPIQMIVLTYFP
697 NFkB inh: lowers PMA/ionomycin-induced NF-kB signal in 697 B cells; actives 0.33% (n = 330,000); AID 435022; 697 B-cell NF-kB luciferase reporter, 16 h; inhibition, % at 4 µM; in the data active means inhibition above about 35%
Beta apoptosis: beta cell apoptosis inhibition; INS-1E cytokine-induced death, ATP luminescence, 48 h; percent of positive-control rescue, neutral wells zero; protection from apoptosis, % (no concentration beside the values); actives 0.8% (n = 300,000);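 active means Every replicate reaches about 75%, or at least half do and their mean reaches it too, limit read from the data; inconclusive means At least half of replicates reach the limit but their mean does not; inactive means Under half of replicates reach the limit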;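 further: higher means more ATP so stronger rescue from cytokine killing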
CSC inhib: cancer stem cell inhibition; actives 1.1% (n = 300,000); AID 2717; inhibition, % at 7.5 µM; cancer stem cell-like cells viability, luminescence; in the data active means inhibition above about 75%; inconclusive means no clear call, values can overlap the other calls; tested in HMLE shEcad cells
Jurkat NFkB inh: lowers PMA/ionomycin-induced NF-kB signal in Jurkat cells. AID 435003. PMA/ionomycin-induced NF-kB luciferase reporter, luminescence. inhibition, % at 4 µM. actives 0.53% (n = 330,000); in the data active means inhibition above about 50%
Mdm2 MdmX conf: human Mdm2/MdmX binding inhibition, confirmed. inhibition, % at 8 µM. shares compounds with Mdm2 MdmX PPI. actives 55% (n = 10,000). luminescent assay; in the data active means inhibition above about 40%
Full FLuc ctr: inhibits full-length luciferase, flagging false Mdm2/MdmX hits. inhibition, % at 8 µM. SaOS-2 full-length luciferase counterscreen, luminescence. shares compounds with Mdm2 MdmX PPI. actives 77% (n = 6,200);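 active means mean inhibition at 8 µM reaching about 37%, which flags the compound as non-specific, limit read from the data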;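 further: p53-null SaOS-2 cells with luciferase driven by a doxycycline-inducible promoter; compound on cells about two nights before reading with doxycycline added after day one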
Numbers stand for hits; 0 = inactive; ? = inconclusive; - = no result shown.

SMILES | Gli-Sufu antag | Mdm2 MdmX PPI | 697 NFkB inh | Beta apoptosis | CSC inhib | Jurkat NFkB inh | Mdm2 MdmX conf | others
CCCc1nnc(NC(=O)c2nc(S(=O)(=O)Cc3cccc(C)c3)ncc2Cl)s1 | 0 | 90.0 | 0 | 0 | 108.0 | 0 | 0 | Full FLuc ctr=0
N#Cc1ncc(-c2ccc3c(c2)OCCOCCOCCOCCO3)nc1C#N | 0 | 0 | 0 | 0 | 0 | 0 | -
Cn1cc(C(=O)NS(=O)(=O)Nc2ccc(Br)cc2)c2ccccc21 | 0 | 0 | 0 | 0 | 0 | 0 | -
C#CCOCCOCCOCCNc1nc(N2CCN(C(=O)CCCCCCCCCCNC(=O)[C@H](CCC(=O)O)n3cc(CCCCCN)nn3)CC2)nc(N2CCN(C(=O)CCCCCCCCCCNC(=O)[C@@H]([C@H](C)O)n3cc(C)nn3)CC2)n1 | 0 | 0 | 0 | 0 | 0 | 0 | -
COC(=O)c1ccc2cc(OC)cc([N+](=O)[O-])c2n1 | 0 | - | - | - | - | - | -
CC(CNC(=O)CN1C(=O)COc2ccc(S(=O)(=O)N3CCCCC3)cc21)c1ccccc1 (stereo not drawn) | 0 | 0 | 0 | 0 | 0 | 0 | -
CC(C)(C)OC(=O)NCCc1nnc(S(=O)(=O)Cc2ccc(Cl)cc2Cl)o1 | 0 | 77 | 0 | 0 | ? | 0 | 59 | Full FLuc ctr=0
N#CCC(=O)Nc1ccc(C(=O)N2CCN(S(=O)(=O)c3ccc4ccccc4c3)CC2)cc1 | 0 | 0 | 0 | 0 | 0 | 0 | -
Cc1cccn2c(CN(C)CCC3CCCCO3)c(C(=O)N3CCCCC3)nc12 (stereo not drawn) | 0 | 0 | 0 | 0 | 0 | 0 | -
Cc1ccc(C(=O)O/N=C(\N)c2ccccn2)cc1 | 0 | 90.6 | 0 | 0 | 0 | 0 | 89.3 | Full FLuc ctr=0
Cc1cc(C)c2nc(N3CCCC(C(=O)NCCCN4CCOCC4)C3)sc2c1 (stereo not drawn) | 0 | 0 | 0 | 0 | 0 | 0 | -
Cc1nn(-c2ccccc2)c(C)c1-c1nnc(-c2c(C)nn(-c3ccccc3)c2C)o1 | 0 | 56.0 | 0 | 0 | 0 | 0 | 0
COc1ccc2c(c1)C(C)=CC(C)(C)N2S(=O)(=O)c1ccc(NC(C)=O)cc1 | 0 | 63 | 0 | 0 | 0 | 0 | 54 | Full FLuc ctr=89
CC(C)n1cnc2c(NCc3ccc(S(N)(=O)=O)cc3)nc(NCc3ccc(S(N)(=O)=O)cc3)nc21 | 0 | 0 | 0 | 0 | 0 | 0 | -
Cc1cccc(S(=O)(=O)c2c(N)n(Cc3ccco3)c3nc4ccccc4nc23)c1 | 0 | 0 | 0 | 0 | 0 | 0 | -
COc1ccccc1-c1nnc(SCC(=O)c2c(N)n(C3CC3)c(=O)[nH]c2=O)o1 | 0 | 0 | 0 | 0 | 0 | 0 | -
CC(=O)OC1[C@H](Oc2c(O)c(C)c3c4c2[C@@H](C)CC[C@@H]4[C@@H](C)C[C@@H]3C=C(C)C)OC[C@@H](O)[C@@H]1O (stereo partly drawn) | 0 | 0 | 0 | 0 | - | 0 | -
O=C(Nc1cccc(Cl)c1)Nc1cc(S(=O)(=O)N2CCCCC2)ccc1Cl | 0 | 89 | 0 | 0 | 87 | 0 | 91 | Full FLuc ctr=51
COc1cc2c(cc1NC(=S)NC(=O)/C=C/c1ccco1)oc1ccccc12 | 0 | 50 | 0 | 0 | 0 | 0 | 0
COc1cccc(N=C2CC(C)(C)CC(=O)/C2=C(/O)c2ccccc2)c1 | 0 | 0 | 0 | 0 | 0 | 0 | -
COc1ccccc1-c1cc(C(=O)NC2CCN(C)CC2)c2ccc(Cl)c(C)c2n1 | 0 | 98.6 | 0 | 111.5 | 108.2 | 0 | 68.5 | Full FLuc ctr=37.4
O=C(CN1CCC(C(=O)c2ccc(Cl)cc2)CC1)NC1CCCC1 | 0 | 0 | 0 | 0 | 0 | 0 | -
COc1ccc(C)cc1NS(=O)(=O)c1ccccc1 | 0 | - | - | - | - | - | -
COc1ccc(C(CNC(=O)c2ccco2)N2CCCC2)cc1 (stereo not drawn) | 0 | 0 | 0 | 0 | 0 | 0 | -
CN(C)c1ccc(/C=N/NC(=O)COc2ccccc2)cc1 | 0 | 0 | 0 | 0 | 0 | 0 | -
SMILES | Gli-Sufu antag | Mdm2 MdmX PPI | 697 NFkB inh | Beta apoptosis | CSC inhib | Jurkat NFkB inh | Mdm2 MdmX conf | others
CC1Cc2ccccc2N1C(=O)CSc1nc2c(c(=O)n(C)c(=O)n2C)n1Cc1ccccc1 (stereo not drawn) | 0 | 50 | 0 | 0 | 0 | 0 | 0
N/C(=N\OC(=O)C(c1ccccc1)c1ccccc1)c1cccnc1 | 0 | 51.5 | 0 | 0 | 0 | 0 | 0
COc1cc(/C=N/NC(=O)c2ccc(C)nc2)cc([N+](=O)[O-])c1O | 0 | 0 | 0 | 0 | 0 | 0 | -
O=C(Nc1nccs1)c1cc(-c2ccccn2)nc2c(Cl)cccc12 | 0 | 77.9 | 0 | 0 | 0 | 0 | 0
O=C(Nc1nc(-c2nc3ccccc3s2)cs1)c1ccco1 | 0 | 72.6 | 0 | 0 | 0 | 0 | 0
Cc1ccc(S(=O)(=O)N2CCCC2CNC(=O)C(=O)NC2CC2)cc1 (stereo not drawn) | 0 | 0 | 0 | 0 | - | 0 | -
O=[N+]([O-])c1ccc(-[n+]2ccc3ccccc3c2)c([N+](=O)[O-])c1 | 0 | 100 | 0 | 109 | 121 | 0 | 56 | Full FLuc ctr=0
COc1cc(OC)cc(-c2nnc(NC(=O)CCS(=O)(=O)c3ccc(C)cc3)o2)c1 | 0 | 51 | 0 | 0 | - | 0 | 61 | Full FLuc ctr=72
COC(=O)c1ccc(NC(=O)CSc2nc3ccccc3c(=O)[nH]2)cc1 | 0 | 0 | 0 | 0 | 0 | 0 | -
Cc1ccc(S(=O)(=O)c2ccc([N+](=O)[O-])cn2)cc1 | 0 | 96 | 0 | 105 | 100 | 0 | 88 | Full FLuc ctr=52
CC(C)[C@H](CO)Nc1nc(NCc2ccc(S(N)(=O)=O)cc2)c2ncn(C(C)C)c2n1 | 0 | 79 | 0 | 0 | 0 | 0 | 64 | Full FLuc ctr=51
O=C(Nc1ccc(S(=O)(=O)N2CCCCCC2)cc1)c1[nH]ncc1[N+](=O)[O-] | - | 52 | 0 | 0 | 0 | 0 | 0
Cc1onc(C(=O)N2CCC(Cc3ccccc3)CC2)c1[N+](=O)[O-] | 0 | 82 | 0 | - | - | 0 | 0
Cc1cccc(NC(=O)C(C)OC(=O)c2ccccc2NS(=O)(=O)c2cc(C)c(C)c([N+](=O)[O-])c2)c1 (stereo not drawn) | 0 | 62 | 0 | 0 | 0 | 0 | 0
O=C(/C=C/c1cccc(Cl)c1)NCCN1CCOCC1 | 0 | 76 | 0 | 0 | 0 | 0 | 0
COc1ccc(-c2nnc3sc(-c4ccccn4)nn23)cc1 | - | 0 | 0 | 0 | 0 | 0 | -
Nc1c(S(=O)(=O)c2cccc(Cl)c2)c2nc3ccccc3nc2n1/N=C/c1ccc(O)c(O)c1 | - | 83.6 | 0 | 0 | 0 | 0 | 0
CCC[C@H](CN[C@@H](CNC)[C@H](C)O)NCCc1ccc(OC)cc1 | 0 | 0 | 0 | 0 | 0 | 0 | -
O=C(O)CSc1ncnc2scc(-c3ccccc3)c12 | 0 | 0 | 0 | 0 | 0 | 0 | -
Cc1ccc(N(CCC#N)C(=O)COC(=O)C2CCN(S(=O)(=O)c3ccc4c(c3)OCCO4)CC2)cc1 | 0 | 0 | 0 | 0 | 0 | 0 | -
CCN(CC)CCCN(Cc1cc2ccc(C)c(C)c2[nH]c1=O)C(=O)NC1CCCCC1 | 0 | 61.3 | 0 | 0 | 0 | 0 | 49.9 | Full FLuc ctr=73.8
